D2 PAM-1 – potentiates the human D2 dopamine receptor allosterically. P14416. DiscoveRx D2 beta-arrestin cells, luminescence, 90 min; 100% = 57 uM dopamine signal. potentiation, % (no concentration beside the values). 0.23% of 360,000 active. AID 624464; in the data active = potentiation above about 50%; inconclusive = mostly about 30% to 49%
Target sequence (P14416 whole entry, looked up): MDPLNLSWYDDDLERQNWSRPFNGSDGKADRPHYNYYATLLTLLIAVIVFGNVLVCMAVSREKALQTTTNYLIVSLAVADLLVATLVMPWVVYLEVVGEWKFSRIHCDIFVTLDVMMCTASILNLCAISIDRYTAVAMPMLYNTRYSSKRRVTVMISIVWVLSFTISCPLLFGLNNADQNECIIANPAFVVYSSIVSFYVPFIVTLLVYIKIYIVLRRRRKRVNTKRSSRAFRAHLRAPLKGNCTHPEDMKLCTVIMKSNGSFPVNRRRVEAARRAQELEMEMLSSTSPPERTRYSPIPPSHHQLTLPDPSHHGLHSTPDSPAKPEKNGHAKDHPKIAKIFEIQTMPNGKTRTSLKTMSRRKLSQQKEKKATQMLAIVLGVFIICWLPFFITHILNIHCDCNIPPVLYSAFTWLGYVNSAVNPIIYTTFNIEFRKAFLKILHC
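PathHunter D2 cells, attached overnight at 37 deg C, received compound in DMSO plus dopamine at EC20 (50 nM final) for 90 min at 37 deg C. Beta-arrestin recruitment was read as luminescence after 1 h with detection reagent at ambient temperature.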
D2 ag-1 – agonists of human D2 dopamine receptor | P14416 | HEK293 T-REx D2 cells, calcium flux agonist mode | activation, % at 2 µM | 0.53% of 340,000 active | AID 485358;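 active = activation over 3 SD above normal in the single-dose calcium agonist read, cut at about 30% in these data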; also: 0% is about no effect
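Agonism is scored from calcium flux in a force-coupled, inducible HEK293 cell line expressing D2, read kinetically for 180 s after compound addition against dopamine controls.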
D2 PAM-2 – positively modulates the human D2 dopamine receptor allosterically; 0.34% of 340,000 active; potentiation, % at 10 µM; HEK293 T-REx D2, calcium flux, EC20 dopamine potentiation; AID 485347;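 active = potentiation over 3 SD above the plate norm, cut at about 30% in these data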; also: 0% is about no effect
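Primary screen. Calcium kinetics in induced HEK293 T-REx D2 cells: compound pre-addition 180 s, EC20 dopamine, 180 s more.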
D2 antag – D2 dopamine receptor (human) antagonism. inhibition, % at 10 µM. HEK293 TREx D2 cells, calcium flux, dopamine EC80. 2% of 340,000 active. P14416; in the data active = inhibition above about 30%; inactive = below that, where a call was filed; also: 0% is about no effect
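Tetracycline-induced HEK293 T-REx cells expressing D2 force-coupled to calcium signalling were dye-loaded, exposed to compound for 180 s, then challenged with an EC80 of dopamine; calcium flux was followed kinetically for a further 180 s.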
B2AR arrestin – beta2AR (human) beta-arrestin recruitment activity; P07550; beta-arrestin recruitment to beta2AR, cell-based reporter; Potency, µM (doses to about 46.1 µM), for the others: at the highest dose activation, actives largely listed as activators; 0.02% of 330,000 active; active = well fitted activation curve with a large enough effect; inconclusive = small, poorly fitted or top-dose-only effect;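 also: potency is read from the fitted curve at half-maximal effect; 0% = DMSO controls and full agonism = EC100 isoproterenol or metaproterenol; nearly all actives have a fitted effect of over 65% in size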
D2 ag-2 – agonists of human D2 dopamine receptor (beta-arrestin) | 0.084% of 360,000 active | activation, % (test concentration not listed) | P14416 | DiscoveRx PathHunter D2 beta-arrestin, luminescence, 90 min; 100% = 57 uM dopamine signal | AID 624465; in the data active = activation above about 40%; inconclusive = between about 15% and that limit
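Agonist mode: compounds alone added to overnight-plated D2 PathHunter cells for 90 min at 37 C, with 57 uM final dopamine (EC100) defining full response. Beta-arrestin recruitment detected by chemiluminescent reagent, read after 1 h at ambient temperature.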
* = called active by the depositor; ? = inconclusive; . = not tested or not shown; ! = not confirmed by another sample. Only some compounds are listed: those with a hit (about 2.4% of all), similar ones and a draw of the others.

SMILES	D2 PAM-1	D2 ag-1	D2 PAM-2	D2 antag	B2AR arrestin	D2 ag-2
O=C(NCc1cccnc1)c1ccc(Br)o1	-13.3	0.0	-9.8	-2.5	4.4%	-3.1
CC(C)N(C(=O)N1CCN(c2ccnc3cc(Cl)ccc23)CC1)C(C)C	11.9	-1.5	-7.7	30.5*	-0.7%	3.4
O=[N+]([O-])c1ccc(Sc2nnnn2-c2ccccc2)c(Cl)c1	29.9	-1.0	-6.2	35.5*	-0.1%	13.1
COc1ccccc1-c1cnn2c(NC3CCCC3)cc(C)nc12	-3.7	-0.2	5.6	-9.8	0.2%	-2.6
COc1ccc(-c2coc3c2c(C)cc2oc(=O)c(C)c(C)c23)cc1	.	0.7	-9.1	.	.	.
CCn1c(SCC(N)=O)nc2ccccc2c1=O	-9.7	0.1	2.6	37.2*	0.5%	-0.3
COc1ccc(NC(=O)c2ccc3c(c2)OCO3)cc1Cl	-15.5	-0.1	-9.3	39.3*	-0.3%	-4.1
COc1cc(CN2CCc3ccccc3C2)ccc1O	-30.3	4.5	-22.0	19.3	0.1%	-2.5
c1ccc2c(c1)Nc1cc3ccccc3cc1S2	23.9	-1.8	-0.8	-16.3	-0.2%	?
O=C(Nc1ccc(F)c(Cl)c1)C1CCCN(c2cnccn2)C1 (centres undefined)	-30.4	0.1	31.9*!	7.6	0.0%	0.7
COc1cccc(Cn2cccc(NC(=O)NC3CCCCC3)c2=O)c1	-7.4	0.0	30.6*	28.5	0.1%	-0.4
COC(=O)c1ccc(NC(=O)COc2cccc(-n3cnnn3)c2)cc1	-2.0	0.3	-1.2	-8.4	0.0%	-2.1
O=C(NC1CCCC1)C(c1cccnc1)N(Cc1ccccc1F)C(=O)c1csnn1 (centres undefined)	-6.1	1.1	-2.7	-3.2	0.1%	-1.4
Cc1ccc(OCCCCN2CCC(C)CC2)c(Br)c1	-38.9	-0.4	-20.6	107.2*	-0.1%	-7.8
CC1CCCC(C)N1C(=O)CN1C(=O)C(C)(C)Oc2ccc(C(=O)NC3CCCCC3)cc21 (centres undefined)	-6.5	0.2	9.8	-21.0	.	1.1
COc1ccc(/C=N/Nc2nc3ccccc3c(=O)n2-c2ccccc2)cc1OC	-9.5	-0.7	-5.7	-21.1	0.4%	3.9
OCc1ccnc(Cl)c1	-15.7	0.5	10.6	8.6	-0.4%	-0.4
CSc1nc(NCc2ccco2)c2ccccc2n1	-10.3	0.6	-5.0	30.7*	-0.4%	-1.6
O=C(Nc1ccc(F)cc1)NC1CCN(Cc2ccccc2)CC1	-12.5	0.2	-22.2	52.9*	0.3%	-5.2
CCOC(=O)C(C)(C)Sc1nc2c(cnn2-c2ccc(F)cc2)c(=O)[nH]1	3.8	-1.1	-3.0	0.3	-1.0%	0.8
O=C(NCc1nnc(SCC(=O)N2CCCC2)o1)c1c(F)cccc1F	16.3	1.7	-7.7	32.1*	0.2%	-3.3
CC(=O)Nc1ccc(Oc2ccc(NC(C)=O)c(NC(C)=O)c2)cc1	1.9	1.3	-6.1	2.7	-0.2%	4.0
c1ccc(N2CCN(Cc3nc4ccccc4[nH]3)CC2)nc1	-3.3	14.9	-21.3	-9.8	0.2%	5.1
CC(C)(C)c1cc(C(F)(F)F)nc(SCCCNC(=O)c2ccco2)n1	-6.9	-1.3	13.2	35.6*	-0.4%	2.3
Cc1c(C#N)c2ccccc2n1CC(=O)NCc1ccccc1	-0.1	-1.5	-1.8	4.9	0.1%	-0.8
SMILES	D2 PAM-1	D2 ag-1	D2 PAM-2	D2 antag	B2AR arrestin	D2 ag-2
CCCCN1CCC(COC(=O)c2cc(Cl)c(N)c3c2OCCO3)CC1	-24.1	-0.3	-19.3	64.1*	-0.1%	0.7
COC(=O)COc1ccc2oc(-c3ccc(OC)cc3)cc(=O)c2c1	.	0.5	-10.2	.	.	.
O=C(NCc1cccnc1)c1cn(-c2ccccc2)nc1-c1ccccc1	-22.5	-1.2	-26.0	43.9*	-0.2%	-5.3
Cc1ccc(C2CC2/C(=N/O)c2ccc(F)cc2)cc1 (centres undefined)	10.7	0.2	-6.8	33.6*	0.0%	1.0
Cc1ccc(OCC(=O)NNC(=O)c2ccc(NC(=O)C3CC3)cc2)c(C)c1	-7.2	-0.5	5.5	4.8	0.0%	0.2
O=C(Oc1cccc(Oc2ccccc2)c1)N1CCOCC1	-5.1	-0.5	7.0	40.9*	-0.2%	0.5
COc1ccc(-n2nc([N+](=O)[O-])c(=NCc3ccc4c(c3)OCO4)n2O)cc1	121.8*	-0.7	-12.3	-1.4	-1.1%	?
CC(CCc1ccccc1)NC(=O)C(=O)Nc1ccccc1 (centres undefined)	-11.9	-0.2	5.6	72.3*	-0.3%	-0.4
CN(/N=C/c1ccc(-c2ccc([N+](=O)[O-])cc2)o1)c1ccccc1	0.4	30.2*	9.7	7.6	-0.7%	-0.3
CCOC(=O)C(NC(=O)Nc1ccc(F)cc1F)(Oc1ccc(F)cc1)C(F)(F)F (centres undefined)	-4.1	1.0	20.9	-12.8	-0.7%	-9.2
CC1CCN(CCCCOc2ccccc2-c2ccccc2)CC1	-11.9	0.5	-20.7	83.8*	0.4%	2.6
COC(=O)CSc1nnc(COc2ccc3ccccc3c2)o1	1.8	-0.2	9.2	12.6	0.1%	5.4
CNC(C)C(=O)NC(C(=O)N1CCCC1C(=O)NC1CCCc2ccccc21)C(C)C (centres undefined)	-6.8	-0.8	-1.9	-30.7	-0.6%	0.5
CCOC(=O)c1cc2c(=O)n3ccccc3nc2n(CCOC)c1=NC(=O)C(C)(C)C	11.0	0.3	-11.3	-14.3	-1.0%	-0.8
O=C(Nc1ccc2c(c1)OCO2)C1CCN(Cc2cc3c(cc2O)OCO3)CC1	-18.1	-4.2	-16.3	35.0*	0.1%	-5.0
Cc1cc(C)nc(N(C#N)Cc2ccccc2Cl)n1	0.8	-1.6	5.0	-4.1	0.4%	1.2
CCOC(=O)C1=C(C)NC2=C(C(=O)CCC2)C1c1coc2ccccc2c1=O (centres undefined)	-4.9	0.6	5.6	-6.6	-0.1%	-1.8
O=C(NC(Nc1nc2ccc([N+](=O)[O-])cc2s1)(C(F)(F)F)C(F)(F)F)c1ccccc1Cl	-5.6	14.8	-18.2	20.4	-0.2%	-4.2

Screening data: PubChem, National Center for Advancing Translational Sciences (NCATS)
